# Test results as given in PubChem BioAssay (EPA / NIEHS).
# Calls of active or inactive are those of the source. How the source made its calls: active means hit-call score of the fitted dose curve at least 0.9, where 1 is the maximum; inactive means score below 0.9.
# Columns and labels:
# [1] = read-out: CFLAR gene, CFLAR (gene 8837); test: LTEA_HepaRG_CFLAR: Life Technologies and Expression Analysis (LTEA) Assay for CFLAR gene using HepaRG (AID 2283455); conditions: mRNA level, 48 h; actives raise or lower the signal
# Outline: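 HepaRG cells were plated for 48 h, switched to serum-free induction medium, then exposed in duplicate for 48 h to 8 concentrations (top 100 uM, half-log steps, 0.5% DMSO). CFLAR mRNA was measured by qRT-PCR, normalized to ACTB, GAPDH and POLR2A.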
# [2] = read-out: Forkhead box O1 (FOXO1), FOXO1 (gene 2308); test: LTEA_HepaRG_FOXO1: Life Technologies and Expression Analysis (LTEA) Assay for Forkhead box O1 (FOXO1) using HepaRG (AID 2283456); conditions: mRNA level, 48 h; actives raise or lower the signal
# Outline: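 Differentiated human HepaRG cells in serum-free induction medium were exposed in duplicate for 48 h to eight half-log concentrations (top 100 uM, 0.5% DMSO). FOXO1 mRNA was measured by TaqMan qRT-PCR, normalised to ACTB, GAPDH and POLR2A, and fitted bidirectionally against DMSO.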
# [3] = read-out: ABC Transporter (ABCB1), ABCB1 (gene 5243); test: LTEA_HepaRG_ABCB1: Life Technologies and Expression Analysis (LTEA) Assay for ABC Transporter (ABCB1) using HepaRG (AID 2283460); conditions: mRNA level, 48 h; actives raise or lower the signal
# Outline: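 Differentiated human HepaRG cells, plated 48 h then switched to serum-free induction medium, were exposed in duplicate to eight half-log concentrations up to 100 uM in 0.5% DMSO for 48 h. ABCB1 mRNA was measured by TaqMan qRT-PCR, normalized to ACTB/GAPDH/POLR2A.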
# [4] = read-out: growth arrest and DNA damage 45 (GADD45B), GADD45B (gene 4616); test: LTEA_HepaRG_GADD45B: Life Technologies and Expression Analysis (LTEA) Assay for growth arrest and DNA damage 45 (GADD45B) using HepaRG (AID 2283461); conditions: mRNA level, 48 h; actives raise or lower the signal
# Outline: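 Transcript level quantified by Fluidigm TaqMan qRT-PCR with three housekeeping genes for normalization, analyzed for up- or down-regulation against 0.5% DMSO. HepaRG cultures dosed 48 h at eight half-log concentrations up to 100 uM, duplicates.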
# [5] = read-out: ABC Transporter (ABCC3), ABCC3 (gene 8714); test: LTEA_HepaRG_ABCC3: Life Technologies and Expression Analysis (LTEA) Assay for ABC Transporter (ABCC3) using HepaRG (AID 2283462); conditions: mRNA level, 48 h; actives raise or lower the signal
# Outline: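 Transcript level by TaqMan qRT-PCR, normalised to three housekeeping genes, fitted in both directions relative to vehicle. Chemicals tested in duplicate at eight half-log concentrations up to 100 uM for 48 h on HepaRG cells (0.5% DMSO).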
# [6] = read-out: ABC Transporter (ABCB11), ABCB11 (gene 8647); test: LTEA_HepaRG_ABCB11: Life Technologies and Expression Analysis (LTEA) Assay for ABC Transporter (ABCB11) using HepaRG (AID 2283463); conditions: mRNA level, 48 h; actives raise or lower the signal
# Outline: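 Differentiated human HepaRG cells were exposed for 48 h in serum-free induction medium to eight half-log concentrations up to 100 uM in 0.5% DMSO. ABCB11 mRNA was quantified by qRT-PCR, normalized to ACTB, GAPDH and POLR2A, and fitted bidirectionally versus DMSO.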
# [7] = read-out: ABC Transporter (ABCC2), ABCC2 (gene 1244); test: LTEA_HepaRG_ABCC2: Life Technologies and Expression Analysis (LTEA) Assay for ABC Transporter (ABCC2) using HepaRG (AID 2283464); conditions: mRNA level, 48 h; actives raise or lower the signal
# Outline: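 Endpoint is ABCC2 transcript level from qRT-PCR, normalized to three housekeeping genes and fitted bidirectionally relative to DMSO. Human HepaRG cells received test chemical for 48 h at up to 100 uM (8 points, half-log steps, 0.5% DMSO), duplicate wells.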
# [8] = read-out: Broad substrate specificity ATP-binding cassette transporter ABCG2 (Homo sapiens) (UniProt Q9UNQ0); test: LTEA_HepaRG_ABCG2: Life Technologies and Expression Analysis (LTEA) Assay for ABC Transporter (ABCG2) using HepaRG (AID 2283465); conditions: mRNA level, 48 h; actives raise or lower the signal
# Outline: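 Differentiated HepaRG cells in serum-free induction medium were exposed for 48 h, in duplicate, to eight half-log concentrations up to 100 uM in 0.5% DMSO. ABCG2 mRNA was measured by TaqMan qRT-PCR, normalized to ACTB, GAPDH and POLR2A, and fitted bidirectionally versus DMSO.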
# [9] = read-out: ATP-citrate lyase (ACLY), ACLY (gene 47); test: LTEA_HepaRG_ACLY: Life Technologies and Expression Analysis (LTEA) Assay for ATP-citrate lyase (ACLY) using HepaRG (AID 2283466); conditions: mRNA level, 48 h; actives raise or lower the signal
# Outline: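 Differentiated human HepaRG cells in serum-free induction medium exposed 48 h, in duplicate, to eight half-log concentrations from 100 uM top in 0.5% DMSO; ACLY mRNA measured by qRT-PCR, normalized to ACTB, GAPDH, POLR2A, fitted bidirectionally versus DMSO.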
# [10] = read-out: Peroxisomal acyl-coenzyme A oxidase 1 (ACOX1) gene, ACOX1 (gene 51); test: LTEA_HepaRG_ACOX1: Life Technologies and Expression Analysis (LTEA) Assay for Peroxisomal acyl-coenzyme A oxidase 1 (ACOX1) gene using HepaRG (AID 2283467); conditions: mRNA level, 48 h; actives raise or lower the signal
# Outline: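 Differentiated human HepaRG cells were exposed in duplicate for 48 h in serum-free induction medium to eight half-log concentrations up to 100 uM in 0.5% DMSO. ACOX1 mRNA was then quantified by TaqMan qRT-PCR, normalized to ACTB, GAPDH and POLR2A.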
# [11] = read-out: Bcl-2 (BAX) gene, BAX (gene 581); test: LTEA_HepaRG_BAX: Life Technologies and Expression Analysis (LTEA) Assay for Bcl-2 (BAX) gene using HepaRG (AID 2283470); conditions: mRNA level, 48 h; actives raise or lower the signal
# Outline: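 Differentiated human HepaRG cells, plated 48 h then switched to serum-free induction medium, were exposed 48 h to 8 half-log concentrations up to 100 uM in 0.5% DMSO; BAX mRNA measured by qRT-PCR, normalized to ACTB, GAPDH, POLR2A.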
# [12] = read-out: adenosine kinase (ADK) gene, ADK (gene 132); test: LTEA_HepaRG_ADK: Life Technologies and Expression Analysis (LTEA) Assay for adenosine kinase (ADK) gene using HepaRG (AID 2283471); conditions: mRNA level, 48 h; actives raise or lower the signal
# Outline: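 Following 48 h exposure of HepaRG cells in 0.5% DMSO (top concentration 100 uM, duplicate wells), ADK mRNA induction or suppression was measured by qRT-PCR, normalised to ACTB/GAPDH/POLR2A, and fitted bidirectionally relative to vehicle.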
# [13] = read-out: Alpha-fetoprotein (AFP) gene, AFP (gene 174); test: LTEA_HepaRG_AFP: Life Technologies and Expression Analysis (LTEA) Assay for Alpha-fetoprotein (AFP) gene using HepaRG (AID 2283472); conditions: mRNA level, 48 h; actives raise or lower the signal
# Outline: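 Human HepaRG cells plated 48 h, then switched to serum-free induction medium and exposed in duplicate for 48 h to 8-point half-log series from 100 uM in 0.5% DMSO. AFP mRNA by qRT-PCR, normalized to ACTB, GAPDH, POLR2A; bidirectional fit versus DMSO.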
# BCL2L11 (gene 10018) = test: LTEA_HepaRG_BCL2L11: Life Technologies and Expression Analysis (LTEA) Assay for Bcl-2 (BCL2L11) gene using HepaRG (AID 2283473); conditions: mRNA level, 48 h; actives raise or lower the signal
# Outline: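 BCL2L11 transcript levels are measured by Fluidigm qRT-PCR, normalized to three housekeeping genes. HepaRG cultures were plated 48 h, then treated 48 h with test chemical (top 100 uM, half-log, 0.5% DMSO vehicle); curves were fitted bidirectionally against DMSO.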
# [14] = read-out: Apolipoprotein A-V (APOA5) gene, APOA5 (gene 116519); test: LTEA_HepaRG_APOA5: Life Technologies and Expression Analysis (LTEA) Assay for Apolipoprotein A-V (APOA5) gene using HepaRG (AID 2283474); conditions: mRNA level, 48 h; actives raise or lower the signal
# Outline: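 APOA5 transcript levels were quantified by qRT-PCR, normalized to three housekeeping genes, after 48 h chemical treatment of HepaRG cells (8 points, 100 uM maximum, half-log steps, 0.5% DMSO). Curves fitted in both directions against vehicle.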
# [15] = read-out: Apoptosis regulator Bcl-2 (Homo sapiens) (UniProt P10415); test: LTEA_HepaRG_BCL2: Life Technologies and Expression Analysis (LTEA) Assay for Bcl-2 gene using HepaRG (AID 2283475); conditions: mRNA level, 48 h; actives raise or lower the signal
# Outline: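 Differentiated HepaRG cells in serum-free induction medium were exposed for 48 h to eight half-log concentrations up to 100 uM in 0.5% DMSO, in duplicate. BCL2 mRNA was quantified by TaqMan qRT-PCR normalised to ACTB, GAPDH and POLR2A, with bidirectional fitting versus DMSO.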
# Caspase-3 (Homo sapiens) = Caspase-3 (Homo sapiens) (UniProt P42574); test: LTEA_HepaRG_CASP3: Life Technologies and Expression Analysis (LTEA) Assay for cysteine-aspartic acid protease (CASP3) using HepaRG (AID 2283477); conditions: mRNA level, 48 h; actives raise or lower the signal
# Outline: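 Expression of CASP3 was quantified by TaqMan qRT-PCR against three housekeeping genes (ACTB, GAPDH, POLR2A), bidirectionally versus 0.5% DMSO. HepaRG cultures received compounds in duplicate, top 100 uM with half-log steps, for 48 h in serum-free induction medium.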
# [16] = read-out: Cytochrome P450 (CYP24A1), CYP24A1 (gene 1591); test: LTEA_HepaRG_CYP24A1: Life Technologies and Expression Analysis (LTEA) Assay for Cytochrome P450 (CYP24A1) using HepaRG (AID 2283478); conditions: mRNA level, 48 h; actives raise or lower the signal
# Outline: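 mRNA of CYP24A1 quantified by TaqMan qRT-PCR (ACTB/GAPDH/POLR2A normalization) after 48 h chemical exposure of HepaRG cells, top concentration 100 uM, half-log steps, 0.5% DMSO vehicle, duplicates. Curves fitted bidirectionally against DMSO baseline.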
# [17] = read-out: Bcl-2 (BID) gene, BID (gene 637); test: LTEA_HepaRG_BID: Life Technologies and Expression Analysis (LTEA) Assay for Bcl-2 (BID) gene using HepaRG (AID 2283476); conditions: mRNA level, 48 h; actives raise or lower the signal
# Outline: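 Differentiated HepaRG cells in serum-free induction medium were exposed in duplicate for 48 h to eight half-log concentrations up to 100 uM in 0.5% DMSO. BID mRNA was quantified by qRT-PCR, normalized to ACTB, GAPDH and POLR2A.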
# [18] = CEETOX_H295R_TESTO: CeeTox H295R High-throughput Steroidogenesis Assay for Testosterone (TESTO) (AID 2283457); conditions: actives raise or lower the signal
# Outline: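 Testosterone secreted into the medium over 48 h by H295R cells (maximum passage 10) was quantified by LC-MS/MS after MTBE extraction. Fitted in both directions against DMSO, with concentrations diluted until MTT viability was ≥70%.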
# Chain of Apoptosis regulator Bcl-2 (Homo sapiens) (P10415 whole entry, looked up): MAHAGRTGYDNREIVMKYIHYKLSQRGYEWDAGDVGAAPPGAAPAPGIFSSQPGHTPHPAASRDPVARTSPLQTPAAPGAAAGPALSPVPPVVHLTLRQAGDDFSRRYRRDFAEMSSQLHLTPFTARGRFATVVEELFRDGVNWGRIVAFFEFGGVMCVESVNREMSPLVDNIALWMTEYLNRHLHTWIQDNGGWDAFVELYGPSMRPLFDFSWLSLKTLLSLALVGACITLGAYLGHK
# Chain of Caspase-3 (Homo sapiens) (P42574 whole entry, looked up): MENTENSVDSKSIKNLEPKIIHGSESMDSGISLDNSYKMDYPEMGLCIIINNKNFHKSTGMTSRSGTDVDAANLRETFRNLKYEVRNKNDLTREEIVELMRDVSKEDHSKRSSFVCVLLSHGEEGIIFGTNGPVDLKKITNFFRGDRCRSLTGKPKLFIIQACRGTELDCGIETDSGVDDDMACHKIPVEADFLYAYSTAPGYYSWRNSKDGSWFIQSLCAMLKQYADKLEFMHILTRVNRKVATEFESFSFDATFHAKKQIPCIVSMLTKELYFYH
# Chain of Broad substrate specificity ATP-binding cassette transporter ABCG2 (Homo sapiens) (Q9UNQ0 whole entry, looked up): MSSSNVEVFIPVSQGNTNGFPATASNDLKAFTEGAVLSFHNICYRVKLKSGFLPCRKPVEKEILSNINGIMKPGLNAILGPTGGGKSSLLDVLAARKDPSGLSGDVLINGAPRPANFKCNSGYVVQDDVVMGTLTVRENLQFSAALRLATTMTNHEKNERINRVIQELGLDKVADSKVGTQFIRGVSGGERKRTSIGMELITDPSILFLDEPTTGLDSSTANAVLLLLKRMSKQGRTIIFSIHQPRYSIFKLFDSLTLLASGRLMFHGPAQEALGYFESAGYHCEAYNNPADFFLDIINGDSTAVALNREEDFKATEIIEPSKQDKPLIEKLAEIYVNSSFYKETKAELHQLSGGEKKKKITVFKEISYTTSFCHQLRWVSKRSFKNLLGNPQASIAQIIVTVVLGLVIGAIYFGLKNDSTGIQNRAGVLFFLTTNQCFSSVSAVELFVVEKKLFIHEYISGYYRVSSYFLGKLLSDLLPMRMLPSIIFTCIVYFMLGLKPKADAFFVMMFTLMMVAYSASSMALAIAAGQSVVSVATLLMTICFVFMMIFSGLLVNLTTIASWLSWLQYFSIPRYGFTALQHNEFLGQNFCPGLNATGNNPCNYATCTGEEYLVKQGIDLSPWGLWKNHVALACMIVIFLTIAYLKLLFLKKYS
compound,measurement,setting,value
Cc1[nH]nc2c1N=C(c1ccccc1Cl)c1cc([N+](=O)[O-])ccc1N2,AC50,[1],12.9 µM (active)
same,AC50,[2],5.4 µM (active)
same,AC50,[3],0.742 µM (active)
same,AC50,[4],4.57 µM (active)
same,AC50,[5],3.26 µM (active)
same,AC50,[6],8.72 µM (active)
same,AC50,[7],31.9 µM (active)
same,outcome,[8],inactive
same,outcome,[9],inactive
same,AC50,[10],20.1 µM (active)
same,AC50,[11],3.85 µM (active)
same,outcome,[12],inactive
same,AC50,[13],4.36 µM (active)
same,AC50,BCL2L11 (gene 10018),2.82 µM (active)
same,AC50,[14],9.84 µM (active)
same,AC50,[15],8.98 µM (active)
same,outcome,Caspase-3 (Homo sapiens),inactive
same,AC50,[16],4.02 µM (active)
CN(Cc1cnc2nc(N)nc(N)c2n1)c1ccc(C(=O)N[C@@H](CCC(=O)O)C(=O)O)cc1,outcome,[1],inactive
same,outcome,[2],inactive
same,outcome,[3],inactive
same,outcome,[4],inactive
same,outcome,[5],inactive
same,AC50,[6],0.206 µM (active)
same,outcome,[7],inactive
same,outcome,[8],inactive
same,outcome,[9],inactive
same,outcome,[11],inactive
same,outcome,[12],inactive
same,AC50,[13],0.231 µM (active)
same,outcome,BCL2L11 (gene 10018),inactive
same,outcome,[14],inactive
same,outcome,[15],inactive
same,outcome,[17],inactive
same,outcome,Caspase-3 (Homo sapiens),inactive
same,outcome,[16],inactive
CN(C)CCOC(c1ccccc1)c1ccccc1,outcome,[1],inactive
same,outcome,[2],inactive
same,outcome,[3],inactive
same,outcome,[4],inactive
same,outcome,[5],inactive
same,outcome,[6],inactive
same,outcome,[7],inactive
same,outcome,[8],inactive
same,AC50,[9],81.6 µM (active)
same,outcome,[10],inactive
same,outcome,[11],inactive
same,outcome,[12],inactive
same,AC50,[13],73.9 µM (active)
same,outcome,BCL2L11 (gene 10018),inactive
same,outcome,[14],inactive
same,outcome,[15],inactive
same,outcome,[17],inactive
same,outcome,Caspase-3 (Homo sapiens),inactive
OCC(CO)(CBr)CBr,outcome,[1],inactive
same,outcome,[2],inactive
same,outcome,[3],inactive
same,outcome,[4],inactive
same,outcome,[5],inactive
same,outcome,[6],inactive
same,outcome,[7],inactive
same,outcome,[8],inactive
same,outcome,[9],inactive
same,outcome,[10],inactive
same,outcome,[11],inactive
same,outcome,[12],inactive
same,outcome,[13],inactive
same,outcome,BCL2L11 (gene 10018),inactive
same,outcome,[14],inactive
same,outcome,[17],inactive
same,outcome,Caspase-3 (Homo sapiens),inactive
same,outcome,[16],inactive
COc1cc([N+](=O)[O-])ccc1N,outcome,[18],inactive
c1cc[nH]c1,outcome,[18],inactive
Oc1cc2ccccc2cc1O,outcome,[18],inactive
